Laboratory results from ChEMBL document CHEMBL3988442, “University of Dundee, Small-Polar-MMV Screening Library” (2021).
About 950 (1.4%) of roughly 69,000 compounds showed an effect of 50% or more. The sample holds strong results, similar compounds and a random draw of the others, so the mix is not that of the screen.

Each compound was assayed on Mycobacterium tuberculosis (assay: Cornell M. t heat shock assay; note: in the data most compounds retested in dose-response had high values).
Assay type: functional, organism-based
Set-up: dose or concentration left out as unconfirmed

| SMILES | Percent Effect [%] |
| --- | --- |
| CCc1noc(CN2C[C@H]3CC[C@@H]2CN(C2Cc4ccccc4C2)C3)n1 | 18.74 |
| Cn1cc(CN2CCCC23CCN(C(=O)c2cccs2)CC3)cn1.O=C(O)C(F)(F)F | -13.39 |
| c1cncc(COc2ccccc2CNC2CCc3ncnn3C2)c1 (configuration not stated) | 103.3 |
| CC(C)Cn1c(=O)nc2n1C(=O)N(c1ccc(F)cc1)C2 | 4.992 |
| COCC(=O)NCc1cc(=O)n2c(n1)CN(CC1CC1)CCC2.O=C(O)C(F)(F)F | 0.2802 |
| CC(C)c1cc(=O)[nH]c(C(C)(C)N)n1.Cl | -1.854 |
| CC(C)CNC(=O)N1CC[C@@H]2CN(Cc3cccnc3)S(=O)(=O)[C@@H]2CC1.O=C(O)C(F)(F)F | 36.35 |
| c1ccc(Cn2ccnc2CNC2CCCOc3ccccc32)cc1 (configuration not stated) | 104.4 |
| Fc1ccc(-c2n[nH]cc2CNCCn2cccn2)cc1 | 11.69 |
| COc1cccc([C@@H]2N[C@H](c3nccs3)Cc3ccsc32)c1OC | 50.14 |
| O=C(NCCNc1ncccn1)Nc1cc(C(F)(F)F)c[nH]c1=O | -2.019 |
| O=S1(=O)C[C@@H]2[C@H](C1)N(Cc1cc(Cl)cc(Cl)c1)CCN2CCO | -5.541 |
| Cc1cnn(CC(=O)NCC2CCN(c3cc(Cl)ccc3C)C2)c1 (configuration not stated) | 0.4801 |
| O=C(N1CCCC1)C12CC(CN1Cc1nccs1)C2 | 42.03 |
| Cc1noc(NC(=O)c2ccc(Br)cc2)n1 | 103.7 |
| COCCN1C[C@H]2CC[C@@H]1CN(Cc1nc3ccccc3n1C)C2 | 78.75 |
| Cc1ncc2c(n1)C1(CCN(C(=O)C3CC3)CC1)OCC2.Cl | 6.327 |
| Cc1ccc(N2CCC3(CCN(C(=O)c4ccnnc4)CC3)CC2)nn1.O=C(O)C(F)(F)F | -48.43 |
| Cc1cc(C(=O)N2CCC3(CC2)CN(CCN(C)C)C(=O)O3)nc(C)n1 | 14.38 |
| Cc1c(C(=O)NC2=NCCS2)cnn1-c1ccc(Br)cc1 | 23.54 |
| O=C1N(Cc2ccc(F)cc2)CCCC12CCN(C1CCSCC1)C2 (configuration not stated) | 56.84 |
| Cc1nc[nH]c1CN1C[C@@H]2CC[C@H](C1)N(C(=O)c1cnn(C)c1)C2 | -6.364 |
| CCN(CC)CCN1CC[C@H]2OCC[C@@]2(C(=O)N2CCOCC2)C1.O=C(O)C(F)(F)F.O=C(O)C(F)(F)F | 6.776 |
| CCc1ccc(CN2CCN(c3ccc(Cl)nn3)CC2)nc1 | 15.06 |
| Cc1nc(-c2ccc(CNS(=O)(=O)N(C)C)cc2)ccc1C(N)=O | 10.37 |
| CCN1CCC2(CC1)OCCN2C(=O)c1ccc(OC)c(Cl)c1.Cl | 7.471 |
| Oc1cc(-c2nccs2)nc(C2CCN(Cc3cccs3)CC2)n1 | 15.4 |
